The panel holds about 83,000 compounds, 20% with a hit somewhere; the sample as a whole holds those more often.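 Values shown are percent growth following 48 h exposure of cells in 96-well plates to a single concentration of compound; below 10 was considered active.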 A number with no mark means an inactive call. Activity calls are given as the source filed them.
Tests used:
Assay in all cases: NCI-60 one-dose screen, 48 h (100 = growth as untreated, 0 = no growth, -100 = all killed)
Conditions in all cases: 10 µM unless noted
HCT-15 colon = system: HCT-15 colon
HT29 colon = system: HT29 colon
SNB-75 CNS = system: SNB-75 CNS
SNB-19 CNS = system: SNB-19 CNS
U251 CNS = system: U251 CNS
PC-3 prostate = system: PC-3 prostate
SK-MEL-5 melanoma = system: SK-MEL-5 melanoma
UACC-62 melanoma = system: UACC-62 melanoma
LOX IMVI melanoma = system: LOX IMVI melanoma
SK-MEL-28 melanoma = system: SK-MEL-28 melanoma
SK-MEL-2 melanoma = system: SK-MEL-2 melanoma
EKVX NSCLC = system: EKVX NSCLC
SN12C renal = system: SN12C renal
UO-31 renal = system: UO-31 renal
TK-10 renal = system: TK-10 renal
ACHN renal = system: ACHN renal
CAKI-1 renal = system: CAKI-1 renal
A498 renal = system: A498 renal
CCRF-CEM leukemia = system: CCRF-CEM leukemia
MOLT-4 leukemia = system: MOLT-4 leukemia

SMILES | growth (HCT-15 colon) | growth (HT29 colon) | growth (SNB-75 CNS) | growth (SNB-19 CNS) | growth (U251 CNS) | growth (PC-3 prostate) | growth (SK-MEL-5 melanoma) | growth (UACC-62 melanoma) | growth (LOX IMVI melanoma) | growth (SK-MEL-28 melanoma) | growth (SK-MEL-2 melanoma) | growth (EKVX NSCLC) | growth (SN12C renal) | growth (UO-31 renal) | growth (TK-10 renal) | growth (ACHN renal) | growth (CAKI-1 renal) | growth (A498 renal) | growth (CCRF-CEM leukemia) | growth (MOLT-4 leukemia)
CC(C)CCSc1nc(NNC(N)=O)c(C#N)c(-c2ccccc2)n1 | 98.7% | 115% | 97.6% | 99.2% | 109% | 98.7% | 104% | 98.1% | 97.6% | 104% | 107% | 99.9% | 95% | 85.1% | 105% | 97% | 93.7% | 105% | 100% | 110%
CC1CCN(C(=O)OCc2nc3nc(Cl)nc(N4CCOCC4)c3[nH]2)CC1 | -12.2% (active) | -66.8% (active) | 14.8% | 60.3% | -89.2% (active) | -59.2% (active) | -27.3% (active) | -94.1% (active) | -86.4% (active) | -86.4% (active) | -92% (active) | 40.4% | -61.4% (active) | -100% (active) | -91.8% (active) | -100% (active) | -73.8% (active) | 42.2% | -7.16% (active) | 0.0264% (active)
CCNC(=O)c1[nH]cc(-c2ccc(OC)cc2)c1-c1cc(OC)cc(OC)c1 | 68.6% | 94.6% | 67% | 84% | 98% | 84.2% | 61.1% | 48.2% | 83.4% | 87.9% | 98.6% | 89.8% | 85.4% | 77.4% | 115% | 67.3% | 59.9% | 91.1% | – | 94.5%
NS(=O)(=O)c1cccc(NC(=O)C(=O)C2C(=O)Nc3ccccc32)c1 (stereo not drawn) | 99.8% | 102% | 74.6% | 100% | 107% | 88.8% | 96.7% | 94.4% | 95.6% | 107% | 113% | 76% | 99.5% | 67.2% | 129% | 90.4% | -3.03% (active) | 120% | 69.7% | 100%
COc1cc(/C=N/NC(=O)c2ccccc2Nc2cccc(C(F)(F)F)c2)ccc1O | 86.1% | 113% | 107% | 84.2% | 87.8% | 80.9% | 58.8% | 78.7% | 76.3% | 104% | 136% | 79.5% | 96.5% | 74.8% | 126% | 103% | 116% | 76.9% | -41.6% (active) | -76.2% (active)
C=C(C)[C@@H]1CC[C@]2(C(=O)NCCCN(CCC#N)CCC#N)CC[C@]3(C)[C@H](CC[C@@H]4[C@@]5(C)CCC(=O)C(C)(C)[C@@H]5CC[C@]43C)[C@@H]12 | 101% | 99.1% | 92% | 98.9% | 94.1% | 94.4% | 102% | 99.6% | 101% | 107% | 105% | 91% | 98.2% | 87.3% | 98.4% | 107% | 94.4% | 102% | – | 110%
O=C(/C=C\c1ccc(OCCCCCC[P+](c2ccccc2)(c2ccccc2)c2ccccc2)cc1)c1ccc2c(c1)OCCO2 | 22% | -17.5% (active) | -40.4% (active) | 16.2% | -58.5% (active) | 6.58% (active) | -98.3% (active) | -18.1% (active) | -68.2% (active) | -0.666% (active) | -42.9% (active) | 23.9% | 2.08% (active) | 4.82% (active) | -9.1% (active) | 5.03% (active) | 2.91% (active) | -30% (active) | – | -20.6% (active)
Cc1cccc(C)c1-c1cc(Cc2ccc(Cl)cc2)c(=O)[nH]n1 | 107% | 105% | 90.5% | 80.9% | 101% | 97.2% | 98.8% | 93.7% | 93.4% | 108% | 114% | 92.8% | 89.5% | 52.5% | 114% | 112% | 146% | 104% | – | 74.3%
COc1cc(CNC(=O)CCCCC[P+](c2ccccc2)(c2ccccc2)c2ccccc2)c(OC)c2c1OCO2 | 99.8% | 45.2% | 68.5% | 53.6% | 63.7% | 63.2% | 84.3% | 41.8% | 61% | 42.1% | 60.3% | 71.8% | 75.4% | 92.3% | 84.3% | 106% | 89.4% | 78.8% | – | 99.2%
NC(=O)c1ncn(C2OC(CO)C(O)C2O)n1 (stereo not drawn) | 89.3% | 73.3% | 80.6% | 104% | 99.7% | 85.2% | 99.1% | 104% | 90.3% | 106% | 40.7% | 90.2% | 82.4% | 83.7% | 109% | 90.5% | 99.2% | 89.1% | 67.1% | 52.7%
CCCCCCCCN1C(=O)/C(=c2\sc3n(c2=O)C2C(NN=3)N(CC)C(=O)N2CC)c2ccccc21 (stereo not drawn) | 93.2% | 100% | -13% (active) | 45.7% | 46.2% | 81.7% | 96.9% | 76.3% | 81.9% | 88.3% | 86.8% | 73.9% | 86.1% | 66.8% | 110% | 73.8% | 49.3% | 86.9% | – | 101%
COc1cc(/C=C/C(=O)c2c(C)oc3nc[nH]c(=O)c23)ccc1O | 98.1% | 108% | 84.4% | 97.3% | 103% | 103% | 101% | 96.5% | 97.7% | 101% | 109% | 97.9% | 97.2% | 84.3% | 135% | 101% | 87.1% | 94.8% | – | 104%
O=C1NC(=O)C(=Cc2cn(Cc3ccccn3)c3ccccc23)C(=O)N1 | 102% | 111% | 89.2% | 99.7% | 97.2% | 94.2% | 98.3% | 85.7% | 96.7% | 114% | 102% | 98% | 102% | 75.5% | 59.8% | 104% | 13.9% | -90.4% (active) | 95.8% | 100%
COc1ccc(C(O)c2cc3c(N)c(C(=O)Nc4ccccc4)sc3nc2C)cc1 (stereo not drawn) | 9.94% (active) | -22% (active) | -7.27% (active) | 24.6% | 5.4% (active) | 17.4% | -31.9% (active) | 19.6% | 34.6% | 68.1% | 9.47% (active) | 26% | 21.5% | 19.1% | 44.2% | 25.7% | 15.1% | -20.8% (active) | 4.7% (active) | 11.4%
Cc1c2c(cc[n+]1Cc1ccccc1)c1ccc(OCc3ccccc3)cc1n2Cc1ccccc1 | 39.2% | -48.7% (active) | -18% (active) | -13.3% (active) | -80.2% (active) | -44.8% (active) | -99.4% (active) | -87.1% (active) | -93.2% (active) | -56.5% (active) | -36% (active) | -28.8% (active) | -86.6% (active) | -18.2% (active) | 11.8% | 8.54% (active) | -5.76% (active) | -34.5% (active) | -16.2% (active) | -51% (active)
O=C(CN1CCOCC1)Nc1ccc2ncnc(Nc3ccc(Oc4cccc(C(F)(F)F)c4)c(Cl)c3)c2c1 | 52.2% | 54% | 73.7% | 61.9% | 62.4% | 44.5% | 58.9% | 71% | 43.8% | 77.1% | 75.9% | 22% | 38.4% | 22.5% | 38.4% | 19% | 33.8% | 10.1% | 58.4% | 37.5%

— PubChem BioAssay (NCI)
